Compound activity from PubChem BioAssay.
Sampled rows, rich in hits. Any-hit rate of the full collection: about 11%.
G9a inh – inhibitors of human histone lysine methyltransferase G9a. G9a H3K9 monomethylation, AlphaScreen, 2 h. 350,000 tested, 8.8% active. Q96KQ7. AID 504332. Potency, µM (top dose mostly 102 µM), most hits filed as inhibitors; note: nearly all actives have a fitted effect of over 75% in size
Target sequence (Q96KQ7 913-1193 limits assumed): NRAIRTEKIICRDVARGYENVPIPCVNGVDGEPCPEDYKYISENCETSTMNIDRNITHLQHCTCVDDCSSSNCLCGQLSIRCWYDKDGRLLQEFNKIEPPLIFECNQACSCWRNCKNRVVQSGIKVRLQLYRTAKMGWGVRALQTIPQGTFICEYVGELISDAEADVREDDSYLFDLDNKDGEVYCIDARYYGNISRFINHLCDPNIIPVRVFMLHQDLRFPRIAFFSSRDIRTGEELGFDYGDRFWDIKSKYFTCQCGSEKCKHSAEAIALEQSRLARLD
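Using a bead-based AlphaScreen, monomethylated H3K9 product from 2 h room-temperature reactions (G9a 20 nM, peptide 500 nM, SAM 20 uM) was detected with 0.5 ug/mL rabbit anti-H3K9me1 antibody.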
BAZ2B inh – blocks human BAZ2B; AlphaScreen BAZ2B-H3K14Ac peptide displacement; Q9UIF8; AID 504333; Potency, µM (top dose mostly 114 µM), usual class: inhibitors; 360,000 tested, 4.4% active; note: nearly all actives have a fitted effect of over 60% in size
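AlphaScreen luminescence quantifies BAZ2B engagement of H3K14Ac peptide; the protein and biotinylated peptide are both at 50 nM final, buffer PBS pH 7.4 with 0.01% Tween-20, all steps at room temperature.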
HP1b binding inh – HP1-beta chromodomain-methylated histone interaction inhibition; Potency, µM (doses to about 114 µM), most hits filed as inhibitors; AlphaScreen HP1-beta / biotin-H3K9me3 peptide binding; 390,000 tested, 0.56% active; AID 540317; note: nearly all actives have a fitted effect of over 70% in size
Target sequence (P83916 whole entry, looked up): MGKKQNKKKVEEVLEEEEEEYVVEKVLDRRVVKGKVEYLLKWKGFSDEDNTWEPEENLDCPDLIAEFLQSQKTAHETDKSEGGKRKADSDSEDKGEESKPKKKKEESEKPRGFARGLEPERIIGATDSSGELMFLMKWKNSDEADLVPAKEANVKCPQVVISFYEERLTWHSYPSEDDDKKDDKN
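Compound inhibition of the preformed complex between 50 nM HP1-beta and 50 nM biotinylated H3K9me3 peptide was read by AlphaScreen. Buffer was PBS pH 7.4 with 0.01% Tween-20. Incubations ran 30 min at room temperature, with 10 ug/mL donor/acceptor beads.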
L3MBTL1 block – inhibitors of human L3MBTL1. Potency, µM (highest dose often 57.1 µM), actives largely listed as inhibitors. 230,000 tested, 0.66% active. AID 485360. AlphaScreen L3MBTL1–H3K9me1 peptide binding. Q9Y468; note: nearly all actives have a fitted effect of over 60% in size
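L3MBTL1 50 nM + b-AHA-H3(1-15)K9me1 75 nM, 30 min RT; compound added, 30 min RT; streptavidin donor/Ni-chelate acceptor beads 10 ug/mL each final, 30 min RT dark; AlphaScreen read.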
JMJD2A Tudor – JMJD2A Tudor domain (human) inhibition; O75164; AlphaScreen JMJD2A-Tudor / H3K4me3 peptide binding; Potency, µM (titrated, usually from 114 µM), actives largely listed as inhibitors; 390,000 tested, 4.4% active; AID 504339; note: nearly all actives have a fitted effect of over 50% in size
Numbers stand for hits; - = inactive; ? = inconclusive; . = not tested or not shown; ! = a repeat was not active; [ ] = another dose, or the depositor's remark. Calls come from the whole dose curve; as a rule, active = well fitted inhibition curve with a large enough effect; inconclusive = small, poorly fitted or top-dose-only effect; inactive = no such curve, though single readings can be large or run the other way.

SMILES | G9a inh | BAZ2B inh | HP1b binding inh | L3MBTL1 block | JMJD2A Tudor
O=C(CN1CCSCC1)N/N=C/c1ccccc1F | -[12.7 µM] | 50µM | ? | . | 3.2µM
CN1CCN(c2nc3cc(C(F)(F)F)ccc3n3cccc23)CC1 | 23.8µM | . | - | . | ?
CCOC(=O)c1cc(S(=O)(=O)Nc2ccc(OC(F)(F)F)cc2)[nH]n1 | 3.2µM | 50µM | - | . | ?
Cc1csc(CNc2ncnc3ccc(-c4ccco4)cc23)c1 | -[12.7 µM] | - | . | - | .
CC1CC(C)(C)NC(=S)O1 (configuration not stated) | 79µM! | - | - | - | -
CC(OC(=O)CNC(=O)c1sc2ccccc2c1Cl)C(=O)NC1(C#N)CCCCC1 (configuration not stated) | -[12.7 µM] | - | - | - | -
CCN(CC)c1ccc(NC(=O)c2ccc(S(=O)(=O)N3CCOCC3)cc2)cc1 | . | . | ? | - | 45µM
S=c1[nH]nc(-c2ccncc2)n1Cc1ccccc1 | 10µM | . | - | - | 7.9µM
C/C=C1\C(=O)CC2C3CCC4=CC(=O)CC[C@]4(C)C3CC[C@]12C (some centres not stated) | -[12.7 µM] | . | . | . | .
CC(=O)Nc1ccc(S(=O)(=O)NCC2CCC(C(=O)NCc3ccccc3Cl)CC2)cc1 (configuration not stated) | - | - | - | . | -
CCOC(=O)c1ccc(NC2=CC(c3ccc(F)cc3)N(c3ccc(C(=O)OCC)cc3)C2=O)cc1 (configuration not stated) | - | - | - | . | -
O=C(NCc1ccc2c(c1)OCO2)C(C(=O)c1ccccc1)n1cc(Cl)ccc1=O (configuration not stated) | 50.1µM | - | - | - | -
CSc1ccccc1NC(=S)N/N=C/c1cccn1Cc1cccc(C)c1 | 25.1µM | 8.91µM | - | . | -
COCc1nnc(NS(=O)(=O)c2ccc(F)cc2)s1 | - | - | - | - | -
COC(=O)NCC(c1ccc2c(c1)OCO2)N1CCN(c2ccc(OC)cc2)CC1 (configuration not stated) | - | ? | - | . | -
CCc1cc(/C(Cc2ccccn2)=N\Nc2ccccc2)c(O)cc1O | 2.51µM | 50.1µM | ? | - | ?
Cc1ccccc1NC(=S)N/N=C/c1ccc(O)cc1O | -[12.7 µM] | 8.91µM | ? | 31.6µM | 56.2µM
Cc1ccc(Nc2nnc(SCC(=O)NC3CCCc4ccccc43)s2)cc1 (configuration not stated) | 79µM | - | - | - | -
COc1ccc(C2CC(=O)Nc3c2c(C)nn3-c2nncc(-c3ccc(C)cc3)n2)c(OC)c1OC (configuration not stated) | - | ? | - | . | -
CC(C)(C)NCC(O)c1ccc(O)c(CO)c1 (configuration not stated) | - | . | . | . | .
Cc1cccc(C)c1OCC(=O)N(Cc1ccc(Cl)cc1)CC1CCCO1 (configuration not stated) | - | - | - | . | -
CCOc1cc(C(=O)Nc2cc3c(cc2N2CCCC2)n(C)c(=O)n3C)cc(OCC)c1OCC | . | 89µM | - | . | -
O=C1NN=COc2ccccc21 | -[12.7 µM] | 56.2µM | - | - | -
COc1ccc(C(=O)NC(=S)NNC(=O)c2ccc(O)cc2)cc1[N+](=O)[O-] | 32µM | - | - | . | -
COc1ccccc1CNC(=O)CCn1nc(C)c2c(C)n(-c3ccccc3)nc2c1=O | - | - | - | . | -
SMILES | G9a inh | BAZ2B inh | HP1b binding inh | L3MBTL1 block | JMJD2A Tudor
CN(/N=C/c1cc(Cl)cc(Cl)c1O)c1c(Cl)cccc1[N+](=O)[O-] | . | 10µM | ? | ? | 40µM
CCS(=O)(=O)Nc1c(C(=O)O)[nH]c2ccccc12 | 50µM | - | - | - | 89µM
Cc1ccc(NC(=O)c2ncn(CCCN3CCN(Cc4cccc5ccccc45)CC3)n2)cc1C | . | . | ? | . | 50µM
CCn1c(Cn2nnc(-c3ccccc3)n2)nnc1SCC(=O)Nc1ccc(N(C)C)cc1 | 13µM | - | - | - | -
CN(Cc1ccccc1)C(=O)c1ccc(CSc2nc3cccnc3n2Cc2ccccc2)cc1 | - | - | - | . | -
CC(=O)OCCn1c(C)[n+](CCOC(C)=O)c2cc(Cl)c(Cl)cc21 | 50µM | - | - | . | -
COC(=O)c1sc2cccc(F)c2c1S(=O)(=O)N1CCN(c2ccc(C)cc2C)CC1 | - | - | - | . | -
Cc1nn(-c2ccccc2)c(N)c1N=Nc1cccnc1 | ? | - | - | - | ?
N#Cc1c(-c2ccc(F)cc2)cc(-c2cccs2)nc1SCC(=O)O | - | - | - | . | -
CC(C)(Cc1cccc(CC(C)(C)C(=O)O)c1)C(=O)O | - | - | - | - | -
Nc1ccc2c(c1)OC1(CCCC1)O2 | 35.5µM | 39.8µM | - | - | 44.7µM
Cc1cc(C)c2[nH]c(=O)c(C(c3nnnn3CC3CCCO3)N3CCCC(C)C3)cc2c1 (configuration not stated) | 17.8µM | - | - | - | -
COc1ccc(NC(=O)Cn2ccn(-c3ccc(F)c(F)c3)c(=O)c2=O)cc1Cl | - | - | - | . | -
COc1ccc2c(c1)-c1nc(/N=C/c3ccccc3O)sc1CC2 | ? | ? | ? | - | ?
Cc1cc(-c2nnc(CCC(=O)NCc3ccc(OC(F)(F)F)cc3)o2)no1 | - | - | - | . | -
CC(C)OC(=O)CN1CCN(S(=O)(=O)c2cc(Cl)ccc2Cl)CC1 | -[12.7 µM] | - | - | . | -
COc1cccc(C(=O)CN2CCN(S(=O)(=O)c3ccc(Br)cc3)CC2)c1 | ? | - | - | - | -
COc1ccc(NC(=S)N/C(=N/S(=O)(=O)c2ccc(C)cc2)c2ccccc2)cc1 | ? | - | - | - | -
COc1cc2[nH]c(=S)n(CCN3CCOCC3)c(=O)c2cc1OC | ? | ? | - | - | 31.6µM
COc1ccc(CNc2nc(-c3ccco3)nn2C(=O)c2ccccc2C)cc1 | ? | - | - | . | -
CC(CC(=O)O)Nc1ccccc1O (configuration not stated) | 2µM | 44.7µM | - | - | 0.1µM
COc1ccc(/C=C2\CN(Cc3ccccc3)C/C(=C\c3ccc(OC)c(O)c3)C2=O)cc1O | 45µM | 40µM | ? | . | ?
COc1cc(C(C)=NNC(=O)c2ccncc2)ccc1O | . | . | - | . | 31.6µM
COC(=O)/C=C/c1ccccc1S(=O)(=O)N(Cc1ccccc1)Cc1ccco1 | -[12.7 µM] | 50µM | - | . | 56µM!
CCCCN(C)CC(O)Cn1cc(/C=C/C(=O)c2ccc(C)cc2)c2ccccc21 (configuration not stated) | - | ? | - | . | 50µM
SMILES | G9a inh | BAZ2B inh | HP1b binding inh | L3MBTL1 block | JMJD2A Tudor
Cc1ccc2nc(-c3ccc(NC(=O)COc4ccc(Cl)c(C)c4)cc3)sc2c1 | ? | - | - | . | -
Cc1cccc(NC(=O)Nc2ccccc2[N+](=O)[O-])n1 | - | - | - | . | -
Cc1ccc(-c2nnc(SCC(=O)NCC3CCCO3)n2C)cc1 (configuration not stated) | - | - | - | . | -
Nc1ccc(-c2ccc(N)c([N+](=O)[O-])c2)cc1[N+](=O)[O-] | 70.8µM | - | - | - | -
C/C(=N\NC(=O)C1COc2ccccc2O1)c1ccc(C)o1 (configuration not stated) | - | - | - | . | -
Cc1cccc(C)c1OCC(=O)Nc1ncn[nH]1 | 14µM! | 50µM | - | . | ?
Cc1ccc(N(C(=O)CNC(=O)c2ccco2)C(C(=O)NC2CCCC2)c2cccnc2)c(C)c1 (configuration not stated) | - | - | - | . | -
COc1ccc(C2=CSC3=C(C(=O)c4cccc(S(=O)(=O)N(C)C)c4)CCN23)cc1 | 8.91µM | - | - | . | ?
